High-throughput results (PubChem BioAssay)
Compounds with a hit are over-represented: about 5% of the library has one in this group of screens.
AI-2 QS modul = Vibrio harveyi AI-2 quorum sensing modulation; 300,000 compounds, 0.4% hits; activity change, % at 7.5 µM; Vibrio harveyi JMH597 AI-2 luminescence/OD600 ratio, 9 h; active compounds read low; strain lacks LuxN and CqsS sensors; 0 = neutral-control median; AID 2094; in the data active = activity change below about -75%, passing the limit was not always enough;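 note: luminescence divided by OD600 gain over 9 h not by final OD600 alone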
PREPL inh = inhibitors of human prolyl oligopeptidase-like enzyme PREPL | 320,000 compounds, 0.68% hits | recombinant PREPL, fluorescence polarization activity-based probe | inhibition, % at 5.96 µM | Q4J6C6; in the data active = inhibition above about 43%
Target sequence (Q4J6C6 whole entry, looked up): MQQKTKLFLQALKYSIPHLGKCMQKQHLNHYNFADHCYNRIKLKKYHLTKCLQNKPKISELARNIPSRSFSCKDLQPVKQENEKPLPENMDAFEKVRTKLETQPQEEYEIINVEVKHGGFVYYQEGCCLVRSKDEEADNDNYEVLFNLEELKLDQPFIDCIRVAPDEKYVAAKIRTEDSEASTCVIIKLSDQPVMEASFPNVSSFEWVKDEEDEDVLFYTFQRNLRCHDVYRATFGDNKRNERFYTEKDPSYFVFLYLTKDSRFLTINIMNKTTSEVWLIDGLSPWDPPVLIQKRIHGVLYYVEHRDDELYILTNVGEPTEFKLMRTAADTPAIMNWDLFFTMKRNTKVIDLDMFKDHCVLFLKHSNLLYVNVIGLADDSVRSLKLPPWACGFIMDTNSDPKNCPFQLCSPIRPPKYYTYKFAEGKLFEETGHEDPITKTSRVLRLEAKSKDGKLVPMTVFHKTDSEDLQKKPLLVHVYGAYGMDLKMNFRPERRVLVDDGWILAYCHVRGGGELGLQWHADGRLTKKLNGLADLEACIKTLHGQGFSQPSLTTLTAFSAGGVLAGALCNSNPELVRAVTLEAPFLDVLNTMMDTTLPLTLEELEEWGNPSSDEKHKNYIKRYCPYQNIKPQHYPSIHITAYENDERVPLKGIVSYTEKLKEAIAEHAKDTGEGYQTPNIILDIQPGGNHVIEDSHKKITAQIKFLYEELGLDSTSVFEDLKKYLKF
CHT allo act = human CHT allosteric activation. CHT-expressing cells, membrane potential dye, choline EC20; active compounds read high; LV-AA mutant CHT in HEK293 cells. B-score at 10 µM. 310,000 compounds, 0.49% hits;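 active = initial fluorescence not abnormally high and integrated response B-score, plate-corrected, over 3 SD above library mean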
ALR H2O2 inh = inhibitors of human sulfhydryl oxidase ALR. P55789. purified ALR, DTT oxidation, H2O2 HRP-luminol luminescence. inhibition, % (test concentration not listed). 290,000 compounds, 3.8% hits;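 active = mean replicate inhibition above about 79%, with every replicate also reaching it, limit read from the data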
CHT inh = human CHT choline transport inhibition; Q9GZV3; CHT-expressing cells, membrane potential dye, choline response; active compounds read low; B-score at 10 µM; 310,000 compounds, 0.86% hits;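 active = B-score over 3 SD under the library average, and starting fluorescence ratio not unusually high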;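 note: choline stimulus applied at its EC90 after an EC20 pre-addition; B-score computed on integrated fluorescence ratio after choline addition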
Hits are given with their value.

What do the screens show for `O=c1c(-c2ccc(Cl)cc2)c[nH]n1-c1ccccc1`?
AI-2 QS modul: inactive; PREPL inh: inactive; CHT allo act: inactive; CHT inh: inactive

Results for CN(C)CCN(C(=O)c1ccc2c(c1)CCCC2)c1nc2c(F)cccc2s1 ?
AI-2 QS modul: inactive; PREPL inh: inactive; CHT allo act: inactive; ALR H2O2 inh: inactive; CHT inh: inactive

How did Oc1cccc(Nc2ccccc2)c1 do in these assays?
PREPL inh: inactive; ALR H2O2 inh: 99.0

Results for CN(C)c1ccc(/C=C2\SC(N3CCCCC3)=NC2=O)cc1 ?
AI-2 QS modul: inactive; PREPL inh: inactive; CHT allo act: inactive; ALR H2O2 inh: 99.0; CHT inh: inactive

How did O=S(=O)(NCC1CN(S(=O)(=O)c2c(F)cccc2F)C1)c1ccc2c(c1)OCCO2 do in these assays?
PREPL inh: inactive; ALR H2O2 inh: inactive

Results for CN(Cc1ccc(Cl)cc1)C(=O)COC(=O)c1ccc(-c2ccc(O)cc2)cc1 ?
PREPL inh: inactive; ALR H2O2 inh: inactive

How did COc1ccc(CNC(=O)CSc2nc3ccc(N)cc3s2)cc1 do in these assays?
AI-2 QS modul: inactive; PREPL inh: inactive; CHT allo act: inactive; ALR H2O2 inh: 98; CHT inh: inactive

How did COCC(C)NC(=O)CCS(=O)(=O)c1nc(-c2ccc(OC)cc2)cc(C(F)(F)F)n1 (stereo not given) do in these assays?
AI-2 QS modul: inactive; PREPL inh: inactive; CHT allo act: inactive; ALR H2O2 inh: 97.5; CHT inh: inactive

Results for Cn1c(Cc2cccs2)nnc1SCC(=O)N1CCCc2ccccc21 ?
AI-2 QS modul: inactive; PREPL inh: inactive; CHT allo act: inactive; ALR H2O2 inh: inactive; CHT inh: inactive

Results for O=C(CSc1ccccn1)Nc1ccc2[nH]c(=O)[nH]c2c1 ?
PREPL inh: inactive; ALR H2O2 inh: inactive

What do the screens show for `CCC(C)NC(=O)CS(=O)Cc1nc(-c2ccccc2C)oc1C` (stereo not given)?
AI-2 QS modul: inactive; PREPL inh: inactive; CHT allo act: inactive; ALR H2O2 inh: 98.3; CHT inh: inactive

How did CC(=O)NC1CCCN(O)C(=O)/C=C(\C)CCOC(=O)C(NC(C)=O)CCCN(O)C(=O)/C=C(\C)CCOC(=O)C(NC(C)=O)CCCN(O)C(=O)/C=C(\C)CCOC1=O (stereo not given) do in these assays?
AI-2 QS modul: inactive; PREPL inh: inactive; CHT allo act: inactive; ALR H2O2 inh: inactive; CHT inh: inactive

What do the screens show for `CCC(=O)Nc1ccc2c(c1)nc1n2CCSC1`?
AI-2 QS modul: inactive; PREPL inh: inactive; CHT allo act: inactive; ALR H2O2 inh: 99; CHT inh: inactive

Results for CCCn1c(C(C)NC(=O)c2ccccc2)n[nH]c1=S (stereo not given) ?
AI-2 QS modul: inactive; PREPL inh: inactive; CHT allo act: inactive; ALR H2O2 inh: 94; CHT inh: inactive

What do the screens show for `CCn1c(=O)c2ccccc2n2c(SCC(=O)N3CCc4ccccc4C3)nnc12`?
AI-2 QS modul: inactive; PREPL inh: inactive; CHT allo act: inactive; ALR H2O2 inh: inactive; CHT inh: inactive

What do the screens show for `O=C(CSc1cccc[n+]1[O-])c1cc2ccccc2o1`?
AI-2 QS modul: inactive; PREPL inh: inactive; CHT allo act: inactive; ALR H2O2 inh: 93.6; CHT inh: inactive

How did C=CCNC(=S)Nc1ccc(N(C)C)cc1 do in these assays?
AI-2 QS modul: inactive; PREPL inh: inactive; CHT allo act: inactive; ALR H2O2 inh: 99; CHT inh: inactive

What do the screens show for `CCOc1ccc(CSC(=N)N)cc1[N+](=O)[O-]`?
AI-2 QS modul: inactive; PREPL inh: inactive; CHT allo act: inactive; ALR H2O2 inh: 98.0; CHT inh: inactive

How did CCOC(=O)c1c(NC(=O)COC(=O)CC(NC(C)=O)c2ccccc2)sc(C(=O)NC)c1C (stereo not given) do in these assays?
PREPL inh: inactive; CHT allo act: inactive; ALR H2O2 inh: inactive; CHT inh: inactive

How did COc1ccc2cc(-c3ccccc3F)ncc2c1 do in these assays?
PREPL inh: inactive; ALR H2O2 inh: inactive

Results for O=C(C1CCCC1)N1CCCC(Nc2ccc(F)cc2)C1 (stereo not given) ?
AI-2 QS modul: inactive; PREPL inh: inactive; CHT allo act: inactive; ALR H2O2 inh: 98.7; CHT inh: inactive

How did CCN1C(=O)[C@H]2[C@H]3[C@H](O)[C@H](O)C/C(=N\O[C@H](C)c4cn([C@H](CO)Cc5ccccc5)nn4)[C@@H]3CC[C@H]2C1=O do in these assays?
AI-2 QS modul: inactive; PREPL inh: inactive; CHT allo act: inactive; ALR H2O2 inh: inactive; CHT inh: inactive
